Assay outcomes from PubChem.
Sampled rows, rich in hits. Any-hit rate of the full collection: about 21%.
Shiga toxin inh = inhibitors of Shiga toxin in Vero cells; Vero cells, Shiga toxin protein synthesis inhibition reporter; inhibition, % at 38.7 µM; 9.2% of 290,000 active; AID 2315; in the data active = inhibition mostly above about 28%, no sharp cut-off; inactive = mostly below about 43%; note: 0% is about no effect
NS1 inh = inhibitors of influenza NS1 protein function; Potency, µM (doses to about 46.1 µM), for the others: at the top dose activity, positive = more growth; 0.4% of 270,000 active; calls by dose curve; note: potency is the fitted concentration of half-maximal effect; actives are rising curves; nearly all actives have a fitted effect of over 50% in size
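OD600 was taken as the measure of yeast growth restored by compound in an NS1-expressing S. cerevisiae strain. Cells had been washed out of glucose medium and diluted 1:100 into galactose -URA medium, pH 6.0.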
Pf growth 96h = P. falciparum growth inhibition at 96 hour, primary screen for plastid delayed-death inhibitors; P. falciparum luciferase reporter growth, 96 h; 6.9% of 320,000 active; Potency, µM (highest dose often 28.7 µM), for inactives: at the top dose activity change, negative = inhibition, usual class: inhibitors; note: potency is the fitted concentration of half-maximal effect; % is set by controls: 0 for no effect and ±100 for the full control effect
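Parasite growth measured via integrated firefly luciferase reporter in P. falciparum. Infected erythrocytes at 2% hematocrit, 0.05% parasitemia final were treated 96 hours at 37 C under 5% CO2, and luminescence was read.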
Cycloheximide cs = counter-screen for Shiga toxin inhibitors: cycloheximide protein synthesis inhibition | cell reporter, cycloheximide protein synthesis inhibition counterscreen | max response, % | 12% of 300,000 active; in the data active = max response mostly above about 13%, no sharp cut-off; inactive = mostly below about 14%; note: read at 38.3 µM for the half of the compounds with a filed dose; 0% is about no effect
Giardia FBPA inh = Giardia lamblia aldolase inhibition; A8B2U2; purified Giardia FBPA; Potency, µM (doses to about 59.6 µM), inactives show at the highest dose activity, negative = inhibition, usual class: inhibitors; 0.71% of 290,000 active; AID 2451; note: potency is the fitted concentration of half-maximal effect; % is set by controls: 0 for no effect and ±100 for the full control effect; nearly all actives have a fitted effect of over 55% in size
Target sequence (A8B2U2 whole entry, looked up): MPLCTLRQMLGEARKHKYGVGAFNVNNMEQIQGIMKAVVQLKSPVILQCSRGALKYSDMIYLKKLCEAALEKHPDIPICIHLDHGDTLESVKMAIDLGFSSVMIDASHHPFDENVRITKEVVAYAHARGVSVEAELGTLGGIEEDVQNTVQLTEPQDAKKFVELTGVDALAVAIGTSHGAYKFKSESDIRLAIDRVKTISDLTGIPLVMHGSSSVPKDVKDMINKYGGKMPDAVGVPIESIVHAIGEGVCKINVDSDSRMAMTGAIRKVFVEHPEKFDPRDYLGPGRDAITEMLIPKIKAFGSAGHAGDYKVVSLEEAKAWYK
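Giardia FBPA (40 nM reagent) was preincubated 10 min at RT with compound (up to 57.5 uM final), then substrate plus GAPDH/TPI/NAD/arsenate coupling system with diaphorase/resazurin was added; resorufin fluorescence (525/598 nm) was read after 20 min.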
Pf growth 48h = P. falciparum growth inhibition at 48 hours (one generation) | P. falciparum luciferase growth in erythrocytes, 48 h | Potency, µM (highest dose often 28.7 µM), inactives show at the highest dose activity change, negative = inhibition, most hits filed as inhibitors | 5.9% of 310,000 active | AID 504832; note: potency is the fitted concentration of half-maximal effect; % is set by controls: 0 for no effect and ±100 for the full control effect
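In quantitative HTS format, infected erythrocytes bearing luciferase-reporter parasites were treated for a single generation at 37 C. Luminescence after adding detection reagent served as the growth measure.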
* marks the source's active call; other numbers are inactive results; ? = inconclusive; · = no result shown; [ ] = another dose, or the depositor's remark. Unless noted, calls come from the whole dose curve; as a rule, active = well fitted curve in the direction sought with a large enough effect; inconclusive = small, poorly fitted or top-dose-only effect, or another doubt; inactive = no such curve, though single readings can be large; an effect the other way counts as inactive or inconclusive.

SMILES	Shiga toxin inh	NS1 inh	Pf growth 96h	Cycloheximide cs	Giardia FBPA inh	Pf growth 48h
COc1ccc(Cc2nnc(NS(=O)(=O)c3ccc(Cl)cc3)s2)cc1OC	-9.8	10.6%	4.7%	-1.2	22.3%	-13.2%
CC(C)CCNC(=O)c1c(CSc2ccccc2)noc1C(=O)NCc1ccccc1	-8.0	-10.5%	13.1µM*	-4.2	-2.4%	?
O=C(N/N=C/c1cccc(O)c1)N/N=C/c1cccc(O)c1	55.1*	-6.6%	?	28.2*	0.4%	?
COc1ccc(CCNC(=O)CCNC(=O)N2CC(=O)Nc3ccccc32)cc1	-4.6	6.0%	?	4.2	·	17.6%
O=C(CNC(=O)c1ccc2ccccc2c1)OCC(=O)N1CCN(S(=O)(=O)c2ccc3ccccc3c2)CC1	19.7	?	0.0%	-2.8	28.2%	-23.3%
CC(C)CC1NC(=O)N(CC(=O)c2ccc3c(c2)OCCO3)C1=O (centres undefined)	134.8*	-4.3%	132.0%	34.3*	-1.1%	98.9%
CCn1cc(C(=O)NCCc2ccc(OC)cc2)c(=O)c2ccc(C)nc21	-6.3	11.5%	6.0%	-3.8	-8.5%	-0.9%
C=CCNC(=O)c1cc(-c2ccc(Br)cc2)on1	89.0*	-12.6%	39.6%	24.2*	7.2%	164.5%
CC(=O)Nc1ccc(SCCC2CCCCN2C)cc1 (centres undefined)	-4.9	3.1%	0.7%	-2.0	-12.8%	-3.4%
CCOc1cc(CN2CCC(CO)(Cc3cccc(C(F)(F)F)c3)CC2)ccc1OC	-14.3	-0.6%	10.4µM*	-3.5	-0.2%	?
COc1ccc2c(COC(=O)c3cccc(S(=O)(=O)NCC(C)C)c3)cc(=O)oc2c1	36.7	3.9%	?	20.5*	6.1%	9.28µM*
Cc1cc(NCc2ccccn2)n2c(nc3ccccc32)c1C#N	-23.3	-3.4%	89.3%	6.7	-1.1%	?
Nc1nc(-c2ccc(C(=O)O)cc2)cs1	25.8	·	?	1.3	5.3%	-16.6%
COc1ccc(-n2ccnc2SCC(=O)Nc2ccccc2)cc1	-16.1	-136.5%	3.6%	-4.0	1.9%	?
CCc1nnc(NC(=O)CSCc2cc(=O)n3ccsc3n2)s1	0.6	9.0%	?	-1.0	·	-5.8%
CN(Cc1cccc(-n2cccn2)c1)C(=O)CCc1nnc(C2CCCCC2)o1	54.6*	-3.2%	?	40.4*	-0.8%	-23.6%
CCn1c(SCc2ccc(F)cc2)nc2ccccc2c1=O	-3.2	-0.8%	-6.5%	6.6	14.6%	-28.8%
CC(C)Cn1c(C(C)C)nc([N+](=O)[O-])c1S(=O)(=O)c1ccc(F)cc1	-8.2	-18.1%	?	-4.6	2.4%	10.4µM*
NNC(=O)c1cc2ccccc2[nH]1	10.7	·	?	4.6	-0.1%	?
Nc1nc(-c2ccc3ccccc3c2)cs1	86.4*	·	?	43.4*	-5.1%	340.2%
Cc1cc(N2CCN(c3ccccc3)CC2)n2cc(-c3ccccc3)nc2n1	63.7	-66.8%	7.38µM*	13.8	-2.5%	?
COCCN1Cc2cccc(C(=O)Nc3cccc(-c4nc5ccccc5[nH]4)c3)c2C1=O	105.1	5.4%	?	48.0*	2.4%	1.85µM*
COc1cccc(NC(=O)N2CCC(NC(=O)C(Cc3ccccc3OC)NC(C)=O)CC2)c1 (centres undefined)	3.3	-3.0%	?	-2.4	-18.5%	-6.7%
CCC(=O)c1c[nH]c(C(=O)N2CCOCC2)c1	-8.4	0.0%	0.0%	-3.5	-8.5%	0.2%
CN(C)CCCSc1nc2ccccc2[nH]1	·	-2.0%	·	·	·	·
SMILES	Shiga toxin inh	NS1 inh	Pf growth 96h	Cycloheximide cs	Giardia FBPA inh	Pf growth 48h
Cc1nc2ccc(Br)cn2c1C(=O)N/N=C\c1ccccc1[N+](=O)[O-]	-10.7	5.5%	?	31.6	0.2%	47.0%
CCC(=O)Nc1ccc(NCc2cccs2)cc1	11.5	0.0%	16.2%	10.6	1.5%	26.5%
CCOC(=O)/C(C#N)=C/c1c[nH]c2ccccc12	80.9*	-6.5%	12.8%	28.4*	-3.2%	46.9%
CCn1c(SCC(=O)Nc2ccc(C(C)=O)cc2)nc2nc3c(cc2c1=O)COC(C)(C)C3	122.4*	-1.5%	25.9%	31.7*	-2.2%	19.8%
Cc1cc(NC(=O)CCC(=O)N(c2cccc(F)c2)C(C(=O)NC2CCCC2)c2ccc(C)o2)no1 (centres undefined)	5.5	-1.4%	?	0.3	13.0%	-13.3%
Cc1ccccc1C(=O)N1CCc2c([nH]c3ccccc23)C1C(F)(F)F (centres undefined)	7.2	0.5%	?	-2.4	-12.0%	11.7µM*
COc1cc(CN2CC(=O)N(c3cccc(Cl)c3C)C2=S)cc(OC)c1OC	-9.8	9.2%	-0.3%	-4.4	3.8%	2.62µM*
C/C(=N\Nc1ccc([N+](=O)[O-])cc1)c1ccc(C#N)cc1	9.6	-0.2%	19.4%	-4.8	-1.2%	59.1%
Cc1ccc(NC(=O)C2CCCN(S(=O)(=O)c3cccc4nonc34)C2)cc1 (centres undefined)	-6.8	-6.2%	2.62µM*	-1.5	-3.3%	21.3%
Nc1nc(COc2ccc(Cl)cc2)cs1	65.0*	2.0%	129.2%	32.7*	-5.1%	132.3%
CC(C)c1ccc(/C=C2\SC(=S)N(CCC(=O)N3CCCCC3CCO)C2=O)cc1 (centres undefined)	-11.0	16.1%	9.28µM*	-6.2	·	-12.9%
COc1ccccc1N(CC(=O)NCCSc1ccccn1)S(=O)(=O)c1ccccc1	-5.1	-13.2%	16.3%	-4.0	-2.0%	?
Cc1ccc(C=C2C(=O)c3ccccc3C2=O)s1	45.1*	-49.7%	11.7µM*	55.9*	-18.0%	·
NC(=O)c1cc2ccc(O)cc2oc1=Nc1ccccc1	50.3*	-100.7%	21.0%	62.9*	7.1%	58.7%
c1ccc(CCn2nnnc2C(c2cccnc2)N2CCN(c3nc4ccccc4s3)CC2)cc1 (centres undefined)	-13.5	-106.2%	7.5%	-0.9	0.1%	13.1µM*
Cc1noc(C)c1C(=O)N1CCC2(CCN(Cc3cc(C(F)(F)F)cc(C(F)(F)F)c3)CC2)CC1	·	·	·	·	-4.1%	·
CC(=O)Nc1ccc(S(=O)(=O)NC2(C(F)(F)F)NC(=O)N(Cc3ccccc3)C2=O)cc1 (centres undefined)	8.8	1.4%	-9.1%	0.3	1.3%	-2.4%
CCC1CN(C(=O)N2CCC(C(=O)NCc3ccccc3OC)CC2)c2ccccc2O1 (centres undefined)	-18.2	4.9%	13.1µM*	-7.6	·	?
COc1ccc(-c2noc(C(C)NC(=O)c3ccco3)n2)cc1OC (centres undefined)	-5.2	25.6%	15.0%	-1.4	3.8%	10.4%
O=C(COC(=O)c1ccco1)NC1CCCC1	-2.0	7.3%	-6.5%	14.1	-2.0%	35.2%
